Results published in the supplement of paper PMC11417369.
In all, about 25,000 sequences were measured (“ln(normalized median fluorescence intensity)”: median about 6.7, highest 2% from about 10 on). This is one part of a sample in which the highest values are shown more often than they occur.

Each sequence was assayed on PfHDP1 homeodomain (GST-tagged) (assay: gcPBM binding intensity (ln(normalized median fluorescence intensity)); higher = stronger DNA binding).
In short: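 Binding intensity is the highest Masliner-normalised natural-log median intensity over replicate spots in either probe orientation. To obtain it, GST-tagged P. falciparum DNA-binding domains made in E. coli were incubated for 1 h on an Agilent 4 × 180k array of primer-extended double-stranded 36-bp intergenic genomic probes plus negative controls. Detection used Alexa488 anti-GST antibody with scanning at 488 nm.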

Question: Which “gcPBM binding intensity (ln)” value does the source give for “ATTTGCTCACAAGAAGCACACAAAAAAAGAAAAAAA [CACACA_site9338]” here?
Answer: Its value is 7.34.

Question: “ATTTCGTAATTTATATCACACACATATATATATAAT [CACACA_site9021]” was tested. Which “gcPBM binding intensity (ln)” value did it give?
Answer: The value was 6.84.

Question: With “TTATGTCATAAATGCACACATATATAAATACAGATA [CACACA_site4959]” as the sequence, how does the “gcPBM binding intensity (ln)” value read?
Answer: Its value is 10.3.

Question: With “ATATCGTTATTTTTATGTACTAAAATATTTAATTAT [XGTACX_site3516]” as the sequence, how does the “gcPBM binding intensity (ln)” value read?
Answer: Its value is 7.03.

Question: Which “gcPBM binding intensity (ln)” value does the source give for “AAAAAATAATAAATCACACATATTATATATATATAT [CACACA_site5838]” here?
Answer: The value was 8.94.

Question: Which “gcPBM binding intensity (ln)” value does the source give for “AATAAAATGGAATACGGTACACATAATCCTAAAATG [XGTACX_site926]” here?
Answer: Its value is 6.4.

Question: How did the “gcPBM binding intensity (ln)” value turn out when “CAAAAAAATGTGAAGGCATGCAAATATGTAAAATAA [TGCATGCA_site921]” was run?
Answer: Its value is 7.26.

Question: Which “gcPBM binding intensity (ln)” value does the source give for “TAGAATGTATGTAGTGCACACCTCTATAATATATTA [CACACA_site1873]” here?
Answer: The value was 10.5.

Question: “TTAATATGTTTAACCATTTTACATAAATTGATTTGT [CACACA_negctrl_site1100]” was tested. Which “gcPBM binding intensity (ln)” value did it give?
Answer: Its value is 6.3.

Question: Which “gcPBM binding intensity (ln)” value does the source give for “TCGTCTCAATAATTATAATAAAAAAATTCCTAAGTC [CACACA_negctrl_site338]” here?
Answer: Its value is 6.28.

Question: TGTTAAAATTATTTGGTGCACTTGTTTTACCTTATT was tested. Which “gcPBM binding intensity (ln)” value did it give?
Answer: Its value is 9.92.

Question: “AAAAAAAAATATATATATATATATATATTTATGTAT [GTGCAC_negctrl_site483]” was tested. Which “gcPBM binding intensity (ln)” value did it give?
Answer: The value was 6.92.

Question: For “ACAAATAAATAAATATGTACTTAATTATATAATTGA [XGTACX_site5626]”, which “gcPBM binding intensity (ln)” value is on record?
Answer: The value was 6.16.

Question: How did the “gcPBM binding intensity (ln)” value turn out when “AAGGTATGATTAATCACACACATAAATATATATACA [CACACA_site2658]” was run?
Answer: Its value is 6.67.

Question: How did the “gcPBM binding intensity (ln)” value turn out when “TATAAATTATAAATTGCACACATATTTTTATATTTA [CACACA_site8974]” was run?
Answer: Its value is 10.1.

Question: With “CCAATACTGTTTAAATGTACAAGTAGGAGGTTAATT [XGTACX_site7260]” as the sequence, how does the “gcPBM binding intensity (ln)” value read?
Answer: Its value is 6.64.

Question: “ATATATTAAAAACGATGTACCCTGAACTAAAAAAAA [XGTACX_site4986]” was tested. Which “gcPBM binding intensity (ln)” value did it give?
Answer: The value was 6.52.

Question: Which “gcPBM binding intensity (ln)” value does the source give for “CATATAAAAATGTGCACACACACACCGATATATATT [CACACA_site4940]” here?
Answer: The value was 10.8.

Question: With “TATTCTAGTCTGCTTACACACATATTTATATTTATA [CACACA_site7432]” as the sequence, how does the “gcPBM binding intensity (ln)” value read?
Answer: The value was 7.53.

Question: For “TCTAATTATCACATTGCACACACATTTCCTTTTACA [CACACA_site9140]”, which “gcPBM binding intensity (ln)” value is on record?
Answer: The value was 9.66.

Question: Which “gcPBM binding intensity (ln)” value does the source give for “TGCATAATTAAAAATGGTACACTGTATTTATAATAT [XGTACX_site1575]” here?
Answer: Its value is 6.38.

Question: “AAAAGTTGTATTTGCACACATAAAAAAAAGATATTA [CACACA_site3840]” was tested. Which “gcPBM binding intensity (ln)” value did it give?
Answer: Its value is 10.3.

Question: How did the “gcPBM binding intensity (ln)” value turn out when “TTTGTTAATTATAAATGTACATATTATATATATATA [XGTACX_site8870]” was run?
Answer: The value was 8.42.

Question: How did the “gcPBM binding intensity (ln)” value turn out when “ATTGCTTTTCTTTTTGCACACTTATGCATATATATA [CACACA_site2584]” was run?
Answer: Its value is 10.4.

Question: How did the “gcPBM binding intensity (ln)” value turn out when “TTTTTATATTTTTGCACACATTCTTTACTCTTCAAA [CACACA_site2210]” was run?
Answer: The value was 10.4.

Question: “CATATATATTTTATATGTACATATATATTTTATATA [XGTACX_site8665]” was tested. Which “gcPBM binding intensity (ln)” value did it give?
Answer: The value was 6.35.

Question: “AAATACTGTAAAAAAGCATGCCACTAATAATAATTA [TGCATGCA_site759]” was tested. Which “gcPBM binding intensity (ln)” value did it give?
Answer: The value was 6.33.

Question: “TAATGTTGAGAATTTTGTACATATAGATCAATTTAT [XGTACX_site5426]” was tested. Which “gcPBM binding intensity (ln)” value did it give?
Answer: Its value is 6.33.

Question: “TAGTAAAAACCAAAATGTACATGTGCCATTTTTTTA [XGTACX_site2630]” was tested. Which “gcPBM binding intensity (ln)” value did it give?
Answer: The value was 6.15.

Question: Which “gcPBM binding intensity (ln)” value does the source give for “AAGTTTAAAGGAATTACACAAACAAGCAAATATATA [CACACA_negctrl_site857]” here?
Answer: Its value is 6.92.

Question: How did the “gcPBM binding intensity (ln)” value turn out when “AGATATATAAATATTACACACTATATATCTATTTAT [CACACA_site6466]” was run?
Answer: Its value is 6.64.

Question: Which “gcPBM binding intensity (ln)” value does the source give for “AACGGGGGTAGTTTTATGCACACGTTTATTAATGCT [CACACA_site3173]” here?
Answer: The value was 9.56.

Question: How did the “gcPBM binding intensity (ln)” value turn out when “CATACTCTACATAGATGTACTCATTTAAAAAAAAAA [XGTACX_site6945]” was run?
Answer: The value was 6.12.

Question: Which “gcPBM binding intensity (ln)” value does the source give for TACCCTTGCATGTAGGTGCAATTTTTTTTTTTTTTT here?
Answer: Its value is 9.32.

Question: For “TTATATTTAGTATATGCACACTTTATGTTTGTTATT [CACACA_site5163]”, which “gcPBM binding intensity (ln)” value is on record?
Answer: The value was 9.53.

Question: How did the “gcPBM binding intensity (ln)” value turn out when “TTTTTTTTTTTTTAAACATGCAAAATATATAATTTT [TGCATGCA_site633]” was run?
Answer: Its value is 6.44.

Question: How did the “gcPBM binding intensity (ln)” value turn out when “TTTTTTTCAATATTTGCACACGATTAAAATATTTAA [CACACA_site5266]” was run?
Answer: Its value is 10.6.

Question: Which “gcPBM binding intensity (ln)” value does the source give for CATATATAAATATGTATGCACTTTAACAAAATGTAT here?
Answer: The value was 7.25.

Question: For AAACAATATTCTCAAGTGCAAAAAGAAAAAAGAAAT, which “gcPBM binding intensity (ln)” value is on record?
Answer: Its value is 9.37.

Question: For “TTGGGTATTTTGTGCGCACACACATGCAAAAAGAAA [CACACA_site8299]”, which “gcPBM binding intensity (ln)” value is on record?
Answer: Its value is 9.63.

Question: With “TACATATAATATATTGCACACGTCAGAATAATATAG [CACACA_site1744]” as the sequence, how does the “gcPBM binding intensity (ln)” value read?
Answer: The value was 10.3.

Question: ATAATTTCATAATACGTGCACATAATATATAAAAAA was tested. Which “gcPBM binding intensity (ln)” value did it give?
Answer: The value was 10.9.

Question: For “GTTTTTAATGTTTTGACATGCAATATTAAAAATAAT [TGCATGCA_site174]”, which “gcPBM binding intensity (ln)” value is on record?
Answer: The value was 6.57.

Question: “TCTTTATGTAAGGTCTTCCACAAAAAAATTAAAAAA [TGCATGCA_negctrl_site229]” was tested. Which “gcPBM binding intensity (ln)” value did it give?
Answer: Its value is 6.21.

Question: “TTTTTTTCTAATTATGCACACATATCAAAATATTCA [CACACA_site8886]” was tested. Which “gcPBM binding intensity (ln)” value did it give?
Answer: The value was 10.2.

Question: With “TTATGATAATTTTGCACACACTTAGGAAAAATTATG [CACACA_site4949]” as the sequence, how does the “gcPBM binding intensity (ln)” value read?
Answer: The value was 10.9.

Question: “TATTTATATGTATATACATGCACATATATATGAAAC [TGCATGCA_site1005]” was tested. Which “gcPBM binding intensity (ln)” value did it give?
Answer: Its value is 8.8.

Question: Which “gcPBM binding intensity (ln)” value does the source give for “TATACGAAATTGTGCACACATATATTTATGTATGTA [CACACA_site1509]” here?
Answer: Its value is 11.

Question: With “AATATAAGCAAATACACACACACATATAAATATGTA [CACACA_site7741]” as the sequence, how does the “gcPBM binding intensity (ln)” value read?
Answer: The value was 7.03.

Question: “AGTATAAATAAATCATAAACATATATATATATATAT [GTGCAC_negctrl_site356]” was tested. Which “gcPBM binding intensity (ln)” value did it give?
Answer: Its value is 9.35.

Question: How did the “gcPBM binding intensity (ln)” value turn out when “TTGTATTGTATATGCACACATAGAACACTTTTTTTT [CACACA_site4133]” was run?
Answer: The value was 8.44.

Question: Which “gcPBM binding intensity (ln)” value does the source give for “ATTTCTCTATCGTAATGTACAAAAAAAAGGGAAAAG [XGTACX_site1335]” here?
Answer: Its value is 6.48.

Question: For “TTATGTTCTTAATGCACACTTATAAGTATCTTATAA [CACACA_site1394]”, which “gcPBM binding intensity (ln)” value is on record?
Answer: The value was 9.72.

Question: “TATGAAATATCGTGCACACACGAATAATATAAGAAT [CACACA_site4842]” was tested. Which “gcPBM binding intensity (ln)” value did it give?
Answer: Its value is 9.21.

Question: How did the “gcPBM binding intensity (ln)” value turn out when “TATATATATATATATATTTTAAATGATATAAATGGT [TGCATGCA_negctrl_site152]” was run?
Answer: Its value is 9.23.

Question: “TATATTATTCATTAAGCACACATTATTTTTATAATA [CACACA_site6056]” was tested. Which “gcPBM binding intensity (ln)” value did it give?
Answer: Its value is 6.36.

Question: Which “gcPBM binding intensity (ln)” value does the source give for “CGCGAACATACATACACACACATATTTATATAGGTA [CACACA_site6241]” here?
Answer: The value was 6.69.

Question: TTTTTGTTATTATGTGTGCACATATATATATATATA was tested. Which “gcPBM binding intensity (ln)” value did it give?
Answer: The value was 10.4.
